Assay outcomes deposited in PubChem BioAssay by several laboratories.
DUSP3 inh: VHR1 phosphatase inhibitors, primary screen, biochemical, absorbance, uHTS. Dual specificity protein phosphatase 3 (Homo sapiens), P51452. recombinant VHR phosphatase, pNPP absorbance. inhibition, % at 13.3 µM. 0.52% of 290,000 active; in the data active = inhibition above about 50%
Target sequence (P51452 whole entry, looked up): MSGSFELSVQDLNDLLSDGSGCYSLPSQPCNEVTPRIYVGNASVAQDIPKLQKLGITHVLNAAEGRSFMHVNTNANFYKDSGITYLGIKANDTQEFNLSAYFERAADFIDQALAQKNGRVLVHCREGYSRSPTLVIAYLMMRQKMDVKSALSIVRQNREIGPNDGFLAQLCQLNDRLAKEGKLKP
PrPC surface inh: inhibitors of human cell surface prion protein PrPC, primary screen, cell-based, TR-FRET. 0.43% of 370,000 active. AID 720596, 2013. inhibition, % at 13.8 µM. Major prion protein (Homo sapiens), P04156. TR-FRET read-out; in the data active = inhibition above about 24%; note: 0% = median of the test wells and 100% = reference compound wells
Sa ugtP lethal: growth inhibition of ugtP-null S. aureus, primary screen, RN4220 ugtP deletion, OD600 | 16 h | growth inhibition, % (test concentration not listed) | 0.54% of 330,000 active; in the data active = growth inhibition above about 68%;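 note: plate controls were untreated wells for no effect and antibiotic for full effect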
Sa RN4220 lethal: growth inhibition of S. aureus RN4220, primary screen, OD600; 16 h; inhibition, % (concentration not given with the values); 0.33% of 330,000 active; AID 1259311, 2017; in the data active = inhibition above about 85%;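 note: plate controls were untreated cells for no effect and reference antibiotic for full effect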
PfHsp40 yeast: rescue of yeast from PfHsp40 toxicity, primary screen, S. cerevisiae, ATP luminescence; 0.68% of 340,000 active; AID 504582, 2011; S. cerevisiae expressing PfHsp40, growth rescue; growth rescue, % at 12.5 µM; in the data active = growth rescue above about 28%, passing the limit was not always enough;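 note: yeast W303a lacking pdr1 and pdr3 grown in galactose medium; growth measured after three days at 30 °C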
Numbers without * were called inactive; / = no result shown. A selection: hits, their analogues and other compounds. The true share with any hit is near 1.8%.

SMILES	DUSP3 inh	PrPC surface inh	Sa ugtP lethal	Sa RN4220 lethal	PfHsp40 yeast
Cn1ncc2c(O/N=C(\N)c3ccc(C(C)(C)C)cc3)ncnc21	4.4	/	/	/	72.9*
COc1ccc(C(O)P(=O)(Oc2ccccc2)Oc2ccccc2)cc1 (centres undefined)	/	2.5	2.3	1.0	-0.7
CCOC(=O)C(C#N)=CNc1ccccc1NS(=O)(=O)c1cccc(C(C)=O)c1	/	/	12.5	9.7	/
Cc1ccccc1-c1cc(-c2ccccc2O)on1	16.5	8.0	36.1	3.9	31.7*
CCC1CCCCN1CCCNC(=O)Cn1cc2c(n1)-c1c(oc(C(=O)N3CCCC3)c1C)CC2 (centres undefined)	55.5*	-6.6	-0.4	4.4	2.0
Cc1onc(-c2ccccc2Cl)c1C(=O)NC(=S)NCC(=O)c1ccccc1	57.4*	1.4	-6.4	-0.6	0.5
O=C(COc1ccccc1)Nc1nnc(-c2ccc(Cl)cc2)o1	-13.9	3.1	-0.9	13.1	-1.8
CCOC(=O)CC1c2cc(F)ccc2S(=O)(=O)N1C(C)(C)C (centres undefined)	/	/	-2.4	1.8	/
CC(=NNC(=O)CNC(=O)c1ccccn1)c1cccc([N+](=O)[O-])c1	/	/	-3.8	3.7	/
Cc1ccc(CN(C)C(=O)c2cc(COc3cccc(C(F)(F)F)c3)on2)o1	1.6	1.2	5.1	5.5	5.6
Cc1ccc2nc3c(c(N)c2c1)CCN3C	58.2*	-12.5	/	/	-0.8
O=C(Nc1cc(C(F)(F)F)ccc1N1CCOCC1)c1n[nH]c(=O)c2ccccc12	11.9	-1.0	98.0*	99.7*	-0.5
CC(C)C[C@@H]1CN=C(N)N1C[C@@H]1CCCN1C[C@@H](C(C)C)N1C[C@@H](Cc2ccccc2)N(CCCC2CCCC2)C1=N	/	-4.8	100.7*	100.7*	1.7
CC(=O)[C@@]1(O)CCC2C3CCC4=CC(=O)CC[C@]4(C)C3C(O)C[C@@]21C (some centres undefined)	/	/	1.5	2.7	/
NC(Cn1nnc(-c2ccccc2)n1)=NO	/	/	-1.6	-0.9	/
C=CCc1ccc(OCC(O)CN2CCCCC2)c(OC)c1 (centres undefined)	17.3	2.1	12.5	1.2	0.4
CO[C@@]1(NC(=O)C2SC(=C(C(N)=O)C(=O)O)S2)C(=O)N2C(C(=O)O)=C(CSc3nnnn3C)CSC21 (some centres undefined)	/	/	100.3*	100.4*	/
NC(=NOC(=O)CCCN1C(=O)c2ccccc2C1=O)c1ccccn1	/	/	-3.9	3.3	/
COc1cccc(N2CCN(C(=O)c3ccc(CS(=O)Cc4ccc(Cl)cc4)o3)CC2)c1 (centres undefined)	-20.1	4.1	91.9*	-6.8	-0.8
Cc1ccnc2nc(C(=O)NC3CCCc4ccccc43)nn12 (centres undefined)	17.9	2.0	-0.6	-2.2	147.5*
CN(Cc1ccc(C(F)(F)F)cc1)C(=O)c1ccc(Oc2ccccc2)cc1	/	-2.7	14.1	-3.3	5.1
CC(C)(C)c1ccc(NC(=O)COC(=O)c2ccc([N+](=O)[O-])s2)cc1	7.4	-20.7	99.6*	83.2	11.5
O=C(NC1CCCC1)C1CCN(C(=O)NCc2ccccc2)CC1	54.4*	0.5	14.1	5.1	0.5
NC(N)=NS(=O)(=O)c1ccc(NC(=S)NC(=O)/C=C/c2ccccc2)cc1	23.3	-4.5	5.1	2.8	0.2
CN(C)c1ccc(C=Nn2c(-c3ccccc3Br)n[nH]c2=S)cc1	/	/	13.8	5.6	/
SMILES	DUSP3 inh	PrPC surface inh	Sa ugtP lethal	Sa RN4220 lethal	PfHsp40 yeast
Cc1ccc(S(=O)(=O)N2CCN(CC(=O)NN=C/C=C/c3ccccc3)CC2)cc1	/	/	-2.3	2.9	/
CCN1CC2C3C(=O)N(C)C(=O)C3[C@](CC)(C1=O)N2C(=O)c1ccc(F)cc1 (some centres undefined)	/	/	-6.4	5.6	/
CC1CN(S(=O)(=O)c2ccc(C(=O)Nc3nnc(-c4ccc5c(c4)CCCC5)o3)cc2)CC(C)O1 (centres undefined)	-16.1	-2.6	98.6*	98.8*	-1.0
Cc1ccc(NS(=O)(=O)c2ccc3c(c2)NC(=O)CCS3)c(C)c1	-0.7	22.8	95.6*	98.0*	-0.6
CC1CN(C(C)CO)C(=O)c2cc(NC(=O)CCN3CCOCC3)ccc2OC1CN(C)S(=O)(=O)c1ccc(F)cc1 (centres undefined)	/	/	-8.8	3.2	/
COc1ccc(/C=C\C(=O)NCC(=O)NN=Cc2ccc(O)cc2O)cc1	/	/	-1.6	0.7	/
O=C(NN1C(=O)CSC1=S)c1cccnc1	4.4	1.5	2.3	1.7	/
NC1=C(Br)C(=O)c2ccccc2C1=O	13.1	-41.9	94.7*	76.5	7.5
O=C(CSc1ccccn1)Nc1ccc(NC(=O)CSc2ccccn2)cc1	48.7	-8.7	1.9	2.2	-1.9
COc1ccc(CN2CCN(c3ccc(F)cc3)CC2)c(OC)c1OC	11.5	-2.8	3.7	4.1	-0.1
Cc1cc(C)c(Nc2cc(S(=O)(=O)O)c(N)c3c2C(=O)c2ccccc2C3=O)c(C)c1	28.2	-50.8	28.1	-19.5	70.6*
CC(C)(C)OC(=O)CCC(C(=O)NCCCCCCCCCCC(=O)N1CCN(C(=O)OC(C)(C)C)CC1)n1cc(CCCCCNC(=O)OC(C)(C)C)nn1 (centres undefined)	/	/	-9.2	-2.6	/
O=C(NCCC(=O)N1CCCCC1)c1ccc(Br)cc1	-18.6	1.6	3.4	2.5	0.2
Cc1cccc(N2CCN(CC(=O)N(C)Cc3ccccc3)CC2C)c1 (centres undefined)	5.3	2.4	-0.1	1.5	43.6*
COc1ccc(CC(N)=NOC(=O)c2ccc(Cl)cc2)cc1	/	/	-1.8	4.7	/
Cc1ccsc1S(=O)(=O)N1CCCC(CCC(=O)NCc2ccccc2F)C1 (centres undefined)	20.9	-5.4	2.9	1.6	0.2
CCC(C)n1c(NC(=O)c2ccccc2)c(C#N)c2nc3ccccc3nc21 (centres undefined)	57.5*	-0.5	-4.8	7.5	0.2
COC(=O)C(C=NO)NC(=O)c1ccccc1 (centres undefined)	/	/	10.1	5.9	/
CCN1/C(=C/C=C/C=C/c2sc3ccccc3[n+]2CC)Sc2ccccc21	-6.8	/	/	/	/
O=c1c(O)c(-c2ccccc2)oc2ccccc12	/	-1.8	/	/	219.5*
Cc1c(C(=O)N2CCCC2)oc2c1-c1nn(CC(=O)NCCCN3CCCCC3C)cc1CC2 (centres undefined)	55.6*	-2.6	1.4	0.8	-0.2
Cc1ccc(NC(=O)c2ccc3nc(N4CCOCC4)sc3c2)c(Cl)c1	56.5*	6.4	-4.4	6.6	0.4
C=CCOC(=O)C1=CC(c2ccccc2)C(CCCO)C(OCC)O1 (centres undefined)	/	/	1.8	5.6	/
Cc1ccc(CNC(=O)C2CC2C(NP(=O)(c2ccccc2)c2ccccc2)c2ccccc2)o1 (centres undefined)	/	/	-4.2	4.7	/
COc1cccc(C(=O)Nc2nnc(-c3ccc(F)cc3)o2)c1	14.2	-3.8	22.6	42.3	-0.5
NC(CO)c1nnc(C(CC(=O)O)NC(=O)C2CCNCC2)o1 (centres undefined)	/	/	-5.4	4.1	/
Clc1cccc(CNc2ccn3nc(-c4ccccc4)cc3n2)c1	/	10.2	/	/	/
